# Data reported in the supplement of paper PMC10849652.
# Targets with a hit are over-represented here; the source holds about 7,900 in all. About 0.6% of all pairs of compound and target were hits. A number with no mark means an inactive call.
# What was measured:
# Assay in all cases: log2 fold change, soluble protein after heating vs DMSO (PISA); higher = thermal stabilisation; K562 cells, 10 uM, 30 min; active = over 0.2 and 3.5 SD of the protein, either way, in both replicates (recomputed)
# [1] = compound: CON(C)C(=O)N1N=C(c2cc(F)ccc2F)S[C@@]1(CCCN)c1ccccc1 [filanesib]
# Outline: (§1)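 Thermal stability values are relative to control samples and come from duplicates. They are expressed as log2 fold changes. For measurement, K562 cells (2×10^6 cells/mL) received 10 μM compound for 30 min, and aliquots were heated for 3 min over 48°C-58°C, pooled, and extracted at 4°C in PBS with 0.5% NP-40. Soluble protein, the supernatant after 21,000xg for 90 min, was quantified by TMTpro 16plex LC-MS/MS with equalised channel sums.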
# [2] = compound: CO[C@H]1C[C@@H]2CC[C@@H](C)[C@@](O)(O2)C(=O)C(=O)N2CCCC[C@H]2C(=O)O[C@H]([C@H](C)C[C@@H]2CC[C@H](n3cnnn3)[C@H](OC)C2)CC(=O)[C@H](C)/C=C(\C)[C@@H](O)[C@@H](OC)C(=O)[C@H](C)C[C@H](C)/C=C/C=C/C=C/1C [zotarolimus]
# Outline: as §1
# [3] = compound: COc1cc(C(=O)O)ccc1NC(=O)[C@@H]1N[C@@H](CC(C)(C)C)[C@](C#N)(c2ccc(Cl)cc2F)[C@H]1c1cccc(Cl)c1F [idasanutlin]
# Outline: as §1
# [4] = compound: COc1cc2nc(-c3cc(F)ccc3O)nc(N[C@@H]3CNC[C@H]3C(C)(C)O)c2cc1OC
# Outline: as §1
# [5] = compound: CS(=O)(=O)CCNCc1ccc(-c2ccc3ncnc(Nc4ccc(OCc5cccc(F)c5)c(Cl)c4)c3c2)o1 [lapatinib]
# Outline: as §1
# [6] = compound: CS(=O)(=O)N1CCN(Cc2cc3nc(-c4cccc5[nH]ncc45)nc(N4CCOCC4)c3s2)CC1 [pictilisib]
# Outline: as §1
# [7] = compound: CS(=O)(=O)c1ccc(-c2cnc(N)c(C(=O)Nc3ccccc3)n2)cc1
# Outline: as §1
# [8] = compound: C[C@@H]1COCCN1C2=NC(=NC(=C2)C3(CC3)S(=O)(=O)C)C4=C5C=CNC5=CC=C4
# Outline: as §1
# [9] = compound: C[C@H](C1=CC=C(C=C1)C(=O)NC2=C3C=CNC3=NC=C2)N
# Outline: as §1
# [10] = compound: C[C@H](Nc1ncnc2nc[nH]c12)c1cc2cccc(Cl)c2c(=O)n1-c1ccccc1 [duvelisib]
# Outline: as §1
# [11] = compound: Cc1cc(Nc2cc(CN3CCOCC3)c3nc(C)c(Cc4ccc(Cl)cc4F)n3n2)n[nH]1 [gandotinib]
# Outline: as §1
# [12] = compound: Cc1cc(Nc2cc(N3CCN(C)CC3)nc(Sc3ccc(NC(=O)C4CC4)cc3)n2)n[nH]1 [tozasertib]
# Outline: as §1
# [13] = compound: Cc1cc(SCc2sc(-c3ccc(C(F)(F)F)cc3)nc2C)ccc1OCC(=O)O
# Outline: as §1
# [14] = compound: COC1=CC=C(C=C1)CN2C=CC3=C2C=C(C=C3)C(=O)NO
# Outline: as §1
# [15] = compound: COc1cc(Nc2ncc3c(n2)-c2ccc(Cl)cc2C(c2c(F)cccc2OC)=NC3)ccc1C(=O)O [alisertib]
# Outline: as §1
# [16] = compound: COc1cccc2cc(-c3nc([C@H]4CC[C@H](C(=O)O)CC4)n4ncnc(N)c34)[nH]c12
# Outline: as §1
# [17] = compound: C[C@@H](Oc1cc(-c2cnn(C3CCNCC3)c2)cnc1N)c1c(Cl)ccc(F)c1Cl [crizotinib]
# Outline: as §1
# [18] = compound: Cc1ccc(-n2nc(C(C)(C)C)cc2NC(=O)Nc2ccc(OCCN3CCOCC3)c3ccccc23)cc1 [doramapimod]
# Outline: as §1
# [19] = compound: COc1cc2ncnc(Nc3ccc(F)c(Cl)c3)c2cc1OCCCN1CCOCC1 [gefitinib]
# Outline: as §1
# [20] = compound: Cc1ccc(C(=O)N(CCCN)[C@@H](c2nc3cc(Cl)ccc3c(=O)n2Cc2ccccc2)C(C)C)cc1 [ispinesib]
# Outline: as §1
# Chain of UniProt Q9HCS7 (Q9HCS7 whole entry, looked up): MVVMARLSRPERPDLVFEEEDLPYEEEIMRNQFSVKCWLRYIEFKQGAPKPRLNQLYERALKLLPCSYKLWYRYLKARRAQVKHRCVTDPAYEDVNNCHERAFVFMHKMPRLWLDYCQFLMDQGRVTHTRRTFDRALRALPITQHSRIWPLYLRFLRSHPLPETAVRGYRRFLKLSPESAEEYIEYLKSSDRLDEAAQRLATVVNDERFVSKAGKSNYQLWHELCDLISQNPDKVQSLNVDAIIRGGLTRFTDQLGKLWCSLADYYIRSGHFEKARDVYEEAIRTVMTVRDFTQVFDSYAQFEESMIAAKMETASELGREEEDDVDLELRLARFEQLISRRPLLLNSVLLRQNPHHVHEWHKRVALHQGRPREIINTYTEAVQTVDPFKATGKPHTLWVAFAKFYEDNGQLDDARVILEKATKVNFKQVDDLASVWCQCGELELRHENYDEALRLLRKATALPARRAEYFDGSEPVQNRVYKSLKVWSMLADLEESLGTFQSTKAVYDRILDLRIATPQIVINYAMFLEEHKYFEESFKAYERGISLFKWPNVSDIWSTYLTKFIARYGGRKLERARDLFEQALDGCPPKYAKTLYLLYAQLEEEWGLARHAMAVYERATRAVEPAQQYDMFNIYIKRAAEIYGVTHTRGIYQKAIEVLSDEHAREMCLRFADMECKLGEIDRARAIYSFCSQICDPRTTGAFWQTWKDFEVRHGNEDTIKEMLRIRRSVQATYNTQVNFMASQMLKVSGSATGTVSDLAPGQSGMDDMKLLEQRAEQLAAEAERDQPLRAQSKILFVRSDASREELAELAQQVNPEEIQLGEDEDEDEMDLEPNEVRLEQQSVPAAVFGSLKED
# Chain of UniProt P51668 (P51668 whole entry, looked up): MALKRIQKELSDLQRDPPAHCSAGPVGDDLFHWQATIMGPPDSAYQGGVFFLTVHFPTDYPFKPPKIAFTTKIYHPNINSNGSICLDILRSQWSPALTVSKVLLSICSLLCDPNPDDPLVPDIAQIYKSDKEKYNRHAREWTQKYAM
# Chain of UniProt Q96ET8 (Q96ET8 whole entry, looked up): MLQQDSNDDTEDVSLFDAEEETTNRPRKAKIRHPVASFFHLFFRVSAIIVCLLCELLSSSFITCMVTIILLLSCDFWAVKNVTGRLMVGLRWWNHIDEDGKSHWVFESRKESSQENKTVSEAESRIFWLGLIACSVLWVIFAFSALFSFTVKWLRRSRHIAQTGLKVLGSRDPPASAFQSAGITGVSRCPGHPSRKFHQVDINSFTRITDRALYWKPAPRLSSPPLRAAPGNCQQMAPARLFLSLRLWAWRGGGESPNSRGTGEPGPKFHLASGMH
# Chain of UniProt Q8N2K1 (Q8N2K1 whole entry, looked up): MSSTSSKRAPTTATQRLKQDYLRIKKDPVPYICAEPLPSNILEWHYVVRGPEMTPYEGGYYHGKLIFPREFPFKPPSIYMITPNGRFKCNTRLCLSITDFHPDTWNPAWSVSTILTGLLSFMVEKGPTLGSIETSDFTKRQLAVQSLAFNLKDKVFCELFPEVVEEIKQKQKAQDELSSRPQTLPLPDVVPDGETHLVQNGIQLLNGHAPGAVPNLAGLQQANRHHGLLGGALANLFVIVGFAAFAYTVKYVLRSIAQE
# Chain of UniProt O60784 (O60784 whole entry, looked up): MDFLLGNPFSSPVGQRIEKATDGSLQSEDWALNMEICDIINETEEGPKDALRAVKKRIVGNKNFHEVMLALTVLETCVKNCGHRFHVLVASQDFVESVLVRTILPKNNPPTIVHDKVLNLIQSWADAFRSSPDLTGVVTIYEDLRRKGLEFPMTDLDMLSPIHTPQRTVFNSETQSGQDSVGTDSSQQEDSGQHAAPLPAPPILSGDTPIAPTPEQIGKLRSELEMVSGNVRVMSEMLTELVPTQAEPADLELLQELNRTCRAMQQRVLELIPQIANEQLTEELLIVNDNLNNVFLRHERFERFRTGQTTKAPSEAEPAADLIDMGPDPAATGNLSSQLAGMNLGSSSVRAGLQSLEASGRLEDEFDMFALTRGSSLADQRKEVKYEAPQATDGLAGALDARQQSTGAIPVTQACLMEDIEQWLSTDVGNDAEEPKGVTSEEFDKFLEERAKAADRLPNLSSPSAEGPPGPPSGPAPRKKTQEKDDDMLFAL
# Chain of UniProt Q8NE00 (Q8NE00 whole entry, looked up): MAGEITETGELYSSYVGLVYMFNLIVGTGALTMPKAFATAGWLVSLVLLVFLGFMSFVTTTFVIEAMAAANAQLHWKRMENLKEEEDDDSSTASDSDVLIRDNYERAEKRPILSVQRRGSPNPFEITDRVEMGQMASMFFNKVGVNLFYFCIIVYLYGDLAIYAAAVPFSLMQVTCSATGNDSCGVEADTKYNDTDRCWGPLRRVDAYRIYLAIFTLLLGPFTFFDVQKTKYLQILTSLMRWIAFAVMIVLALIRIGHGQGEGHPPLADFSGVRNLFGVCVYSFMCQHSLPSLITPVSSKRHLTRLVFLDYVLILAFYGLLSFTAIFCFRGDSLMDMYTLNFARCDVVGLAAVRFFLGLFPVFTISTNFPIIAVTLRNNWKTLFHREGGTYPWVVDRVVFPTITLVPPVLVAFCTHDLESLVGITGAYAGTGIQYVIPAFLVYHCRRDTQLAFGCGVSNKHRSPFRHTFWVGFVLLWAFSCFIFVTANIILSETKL
# Chain of UniProt Q96HV5 (Q96HV5 whole entry, looked up): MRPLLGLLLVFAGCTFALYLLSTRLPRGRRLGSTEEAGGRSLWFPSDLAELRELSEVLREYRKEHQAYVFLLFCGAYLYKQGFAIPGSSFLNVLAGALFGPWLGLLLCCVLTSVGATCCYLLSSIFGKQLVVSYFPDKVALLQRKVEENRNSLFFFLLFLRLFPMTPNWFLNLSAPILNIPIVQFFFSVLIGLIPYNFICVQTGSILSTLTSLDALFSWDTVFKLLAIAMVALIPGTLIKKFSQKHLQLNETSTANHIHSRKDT
# Chain of UniProt P61960 (P61960 whole entry, looked up): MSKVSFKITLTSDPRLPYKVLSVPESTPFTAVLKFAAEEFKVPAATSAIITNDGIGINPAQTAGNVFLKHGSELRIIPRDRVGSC
# Chain of UniProt Q502W6 (Q502W6 whole entry, looked up): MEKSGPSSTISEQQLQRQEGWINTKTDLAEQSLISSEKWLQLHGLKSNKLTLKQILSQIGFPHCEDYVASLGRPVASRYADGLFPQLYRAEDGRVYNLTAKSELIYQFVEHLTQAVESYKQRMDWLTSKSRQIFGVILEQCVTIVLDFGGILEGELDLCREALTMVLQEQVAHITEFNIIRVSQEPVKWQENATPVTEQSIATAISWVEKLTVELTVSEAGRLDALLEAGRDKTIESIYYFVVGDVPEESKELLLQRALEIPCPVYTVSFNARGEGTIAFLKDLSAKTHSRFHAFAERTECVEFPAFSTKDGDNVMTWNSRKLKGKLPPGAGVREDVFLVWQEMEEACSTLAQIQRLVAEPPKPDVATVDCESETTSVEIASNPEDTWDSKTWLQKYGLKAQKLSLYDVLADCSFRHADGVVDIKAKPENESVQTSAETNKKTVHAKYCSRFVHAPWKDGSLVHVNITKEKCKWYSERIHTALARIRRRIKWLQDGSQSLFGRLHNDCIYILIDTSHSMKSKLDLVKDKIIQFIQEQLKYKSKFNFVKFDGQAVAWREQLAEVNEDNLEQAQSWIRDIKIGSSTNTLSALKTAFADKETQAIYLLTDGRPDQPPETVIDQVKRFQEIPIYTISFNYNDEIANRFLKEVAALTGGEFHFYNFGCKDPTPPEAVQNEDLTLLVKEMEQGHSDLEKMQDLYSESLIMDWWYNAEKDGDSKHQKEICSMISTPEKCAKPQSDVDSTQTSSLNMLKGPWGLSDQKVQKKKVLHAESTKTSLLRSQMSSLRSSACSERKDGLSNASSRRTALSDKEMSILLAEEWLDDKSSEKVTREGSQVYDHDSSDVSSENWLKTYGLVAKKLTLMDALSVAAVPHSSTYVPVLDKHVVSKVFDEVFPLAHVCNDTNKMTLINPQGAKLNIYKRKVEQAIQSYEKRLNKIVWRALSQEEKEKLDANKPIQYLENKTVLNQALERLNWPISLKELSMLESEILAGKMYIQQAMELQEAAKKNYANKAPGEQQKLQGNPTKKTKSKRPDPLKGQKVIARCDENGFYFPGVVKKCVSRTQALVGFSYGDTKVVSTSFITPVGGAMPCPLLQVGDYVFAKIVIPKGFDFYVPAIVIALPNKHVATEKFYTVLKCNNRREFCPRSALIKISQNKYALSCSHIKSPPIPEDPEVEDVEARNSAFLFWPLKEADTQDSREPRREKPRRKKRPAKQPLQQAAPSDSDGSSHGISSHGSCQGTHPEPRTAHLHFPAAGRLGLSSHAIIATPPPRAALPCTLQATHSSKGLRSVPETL
Target,log2 fold change [1],log2 fold change [2],log2 fold change [3],log2 fold change [4],log2 fold change [5],log2 fold change [6],log2 fold change [7],log2 fold change [8],log2 fold change [9],log2 fold change [10],log2 fold change [11],log2 fold change [12],log2 fold change [13],log2 fold change [14],log2 fold change [15],log2 fold change [16],log2 fold change [17],log2 fold change [18],log2 fold change [19],log2 fold change [20]
UBE2J2 isoform 3 (UniProt Q8N2K1),0.146,-0.031,0.092,0.134,-0.07,-0.145,0.252,-0.076,-0.365,0.101,0.028,-0.094,-0.01,–,–,–,–,–,–,–
TOM1 (UniProt O60784),-0.061,–,–,–,–,0.171,-0.04,-0.05,–,–,-0.018,0.044,–,0.078,0.103,0.094,-0.054,0.052,–,–
UBAP2L (UniProt F8W726),–,–,–,-0.069,0.067,0.078,–,–,–,–,-0.072,-0.003,–,–,-0.074,-0.084,–,–,-0.012,–
UFM1 isoform 2 (UniProt P61960),-0.12,-0.048,0,-0.085,-0.052,-0.062,-0.009,-0.065,-0.157,-0.004,-0.066,-0.042,0.063,–,-0.067,0.008,–,–,0.027,–
TMEM41A (UniProt Q96HV5),-0.158,–,0.024,0.088,-0.106,-0.047,-0.023,0.137,–,-0.001,-0.044,-0.138,0,-0.123,-0.096,0.092,0.139,0.025,0.034,0.065
VWA3B isoform 6 (UniProt Q502W6),–,-0.083,-0.41,-0.272,0.079,0.118,–,0.074,0.045,0.337,-0.08,0.028,0.172,-0.156,-0.081,-0.022,-0.012,0.079,0.008,-0.266
TMEM104 (UniProt Q8NE00),–,-0.01,-0.081,0.016,-0.156,-0.341,–,0.012,0.009,0.129,-0.087,–,-0.049,0.134,-0.012,0.164,-0.145,0.112,0.061,-0.34
XAB2 (UniProt Q9HCS7),–,–,–,–,–,–,–,-0.223,–,-0.146,–,–,0.013,-0.174,-0.12,0.105,-0.69 (active),-0.035,–,-0.223
WARS1 (UniProt G3V5U1),0.025,–,–,–,–,–,0.092,-0.282,–,–,–,–,–,-0.557,0.391,-0.105,0.09,-0.299,–,–
TVP23C (UniProt Q96ET8),–,-0.006,-0.124,-0.024,-0.14,-0.029,–,–,0.03,-0.065,-0.016,-0.028,-0.092,–,0.007,0.235,–,–,–,–
WARS1 (UniProt G3V227),–,0.086,-0.047,–,–,–,–,-0.024,0.147,-0.011,–,-0.016,-0.015,–,–,–,–,–,–,–
UBE2D1 (UniProt P51668),-0.003,-0.006,-0.083,0.137,-0.063,0.021,0.062,–,-0.004,0.054,0.047,-0.048,0.102,–,0.094,0.002,–,–,-0.012,0.056
